# Screening results deposited in PubChem by The Scripps Research Institute Molecular Screening Center.
# TEAD-YAP inh: TEAD-YAP interaction inhibition | HEK-TIYL cells, TEAD-Gal4/YAP UAS-luciferase luminescence | inhibition, % at 9.12 µM | 1.4% of 640,000 active; in the data active = inhibition above about 32%;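 note: 0% = median of test compound wells and 100% = reference inhibitor wells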
# FBW7 activator: human FBW7 E3 ligase activation, primary screen. Q969H0. AlphaScreen FBW7–phospho-cyclin E peptide binding, activator screen. normalized activity (activation), % at 26.1 µM. 0.13% of 650,000 active; in the data active = normalized activity above about 1.9%;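 note: purified mutant Fbw7 with reduced substrate affinity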
# MITF inh: human MITF inhibition, primary screen | AlphaScreen MITF homodimerization, bead proximity signal | 0.91% of 650,000 active | inhibition, % at 2.6 µM; in the data active = inhibition above about 50%;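 note: 0% = vehicle wells with protein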
# GPR151 ag: human GPR151 activation; Q8TDV0; PathHunter beta-arrestin GPR151 cells, luminescence; activation, % at 11.2 µM; 1% of 650,000 active; in the data active = activation above about 4.9%;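 note: 0% = median of compound wells and 100% = cells with positive control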
# Target sequence (Q8TDV0 whole entry, looked up): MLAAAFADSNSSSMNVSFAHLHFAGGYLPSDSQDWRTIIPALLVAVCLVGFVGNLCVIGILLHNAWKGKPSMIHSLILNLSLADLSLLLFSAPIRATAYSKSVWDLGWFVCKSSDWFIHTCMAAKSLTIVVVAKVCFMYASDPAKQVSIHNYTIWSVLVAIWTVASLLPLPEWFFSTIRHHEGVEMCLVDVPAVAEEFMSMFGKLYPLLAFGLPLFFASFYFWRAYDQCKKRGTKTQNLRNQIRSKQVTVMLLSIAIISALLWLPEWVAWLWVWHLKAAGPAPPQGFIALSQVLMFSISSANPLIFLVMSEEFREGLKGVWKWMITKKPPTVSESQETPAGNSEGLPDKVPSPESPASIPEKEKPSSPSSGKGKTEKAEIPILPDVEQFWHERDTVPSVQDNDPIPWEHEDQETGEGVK
# GPR151 conf act: human GPR151 activation, confirmation screen. shares compounds with GPR151 ag. 6,700 tested, under 10 active. AID 1508609. GPR151 PathHunter beta-arrestin cells, luminescence, 90 min; % of EA-reagent control over plate median. activation, % at 11.2 µM;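 active = mean percent activation across replicates above the confirmation screen cutoff of 4.91%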
# GPR119 counter: counter-screen for GPR151 activators: effect on human GPR119; shares compounds with GPR151 ag; GPR119 PathHunter beta-arrestin cells, luminescence, 90 min; 0 = compound-well median, 100 = enzyme-acceptor control; activation, % at 11.2 µM; 0.3% of 6,700 active; AID 1508611;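 active = mean percent activation in the counterscreen above 29.09%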;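 note: counterscreen on off-target GPR119 to flag nonselective hits from the GPR151 activator screen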
# * = called active by the depositor; nt = no result given; ! = not confirmed by another sample. In the library only some 3.5% were active in any assay of this set; here they are far more common.
SMILES,TEAD-YAP inh,FBW7 activator,MITF inh,GPR151 ag,GPR151 conf act,GPR119 counter
CNC(=O)C1CN(Cc2ccc3c(c2)OCO3)CCN1C(=O)c1ccc(F)c(F)c1 (stereo unspecified),-2,0,3,7.2*,0,-9
CCOc1ccc(CNC(=O)c2cc(=O)[nH]c3ccccc23)cc1,-8,0,4,5.0*,-1,-7
O=C1c2ccccc2C(=O)N1CCN1CCCC2(C1)Nc1ccccc1-n1cccc12 (stereo unspecified),-4,0,7,0,nt,nt
O=C(N/N=C/c1ccc(F)cc1)C(=O)Nc1ccc(Cl)c(Cl)c1,-1,1,4,2,nt,nt
CCOC(=O)C1=C(C)NC2=C(C(=O)C(C(=O)OC)C(C)C2)C1c1ccccc1Cl (stereo unspecified),19,0,1,0,nt,nt
COc1cc(OC)cc(C(=O)NC2C3CC4CC(C3)CC2C4)c1 (stereo unspecified),3,0,-1,12*,0,-8
O=[N+]([O-])c1cccc(S(=O)(=O)NC23CC4CC(CC(C4)C2)C3)c1,1,0,4,5.3*,1,14
CCOC(=O)C(=CNc1cc(C)nn1-c1ccccc1)C(=O)OCC,0,0,0,6.6*,-1,-10
Cc1ccc(CN(c2ccc(C)c(C)c2)S(C)(=O)=O)cc1,-4,0,0,2,nt,nt
Cn1ccnc1SCCNC(=O)CCc1nnc(C2(c3ccc(Cl)cc3)CCC2)o1,5,0,18,-2,nt,nt
Cc1c(C(=O)N2CCCC2)sc2ncn(Cc3ccccc3F)c(=O)c12,7,0,2,5.3*,1,16
COC(=O)c1cc(NC(=O)c2cc3cc([N+](=O)[O-])ccc3oc2=O)cc(C(=O)OC)c1,-8,0,8,-2,nt,nt
COc1cc2nc(N3CCCC3CO)nc(Nc3ccc(N4CCOCC4)cc3)c2cc1OC (stereo unspecified),0,0,21,-3,nt,nt
Cc1ccc2onc(CNC(=O)N3CCCC3)c2c1,-4,0,-2,3,nt,nt
COC(=O)C(NC(=O)c1ccc(F)cc1)C12CC3CC(CC(C3)C1)C2 (stereo unspecified),6,0,18,1,nt,nt
O=C(NC1CC1)c1ccc(-c2nc3ncnc(NCc4nc5ccccc5[nH]4)c3[nH]2)cc1,-19,0,1,6.3*,0,-2
O=C(CCc1cccc(Br)c1)Nc1ccc(N2CCOCC2)cc1,-29,0,-2,-1,nt,nt
COc1ccc2c(c1)NC1(CCCN(CCN3C(=O)c4ccccc4C3=O)C1)c1cccn1-2 (stereo unspecified),1,0,-3,5.4*,1,-2
CC1Cc2nc(SCC(=O)NCc3ccccc3)n(C)c(=O)c2S1 (stereo unspecified),-3,1,11,6.4*,1,5
CC1=C(C(=O)N2CCN(Cc3ccc4c(c3)OCO4)CC2)C2(CCC(C)CC2)OC1=O (stereo unspecified),-2,0,11,6.5*,0,-1
CCCNC(=O)C1CCN(C(=O)N2CC(C)Oc3ccccc32)CC1 (stereo unspecified),5,0,-5,-2,nt,nt
COC(=O)c1nc(N)sc1-c1ccc(Cl)c(Cl)c1,-1,0,2,7.6*,0,-4
COc1ccc(/C=C2\N=C(c3ccc(C)cc3)NC2=O)cc1,14,1,6,0,nt,nt
Cc1nnc(SCC(=O)N2CCc3ccccc3C2)[nH]c1=O,-10,0,-14,10*,0,8
CCc1ccc(CN2CCC(C(=O)N3CCN(CC)CC3)CC2)cc1,-3,0,45,0,nt,nt
SMILES,TEAD-YAP inh,FBW7 activator,MITF inh,GPR151 ag,GPR151 conf act,GPR119 counter
CCOc1ccc(NC(=O)c2ccc([N+](=O)[O-])cc2Cl)cc1,-27,0,2,6.4*,-1,-8
CCN1CCCC1CNC(=O)Cn1c(=S)[nH]c2ccccc2c1=O (stereo unspecified),5,0,4,1,nt,nt
COc1ccc(OC)c2c1sc(=NC(=O)Cc1ccccc1)n2C,-6,0,-4,-2,nt,nt
CCOc1ccc2c(c1)c(=O)c(C(=O)c1ccccc1)cn2CC(=O)Nc1ccccc1,-5,0,14,6.3*,0,1
COC(=O)C1=C(O)CSC1=Nc1ccc(F)cc1,-7,0,-10,0,nt,nt
Cc1ccc(C)c(Cc2c(C)nc3nc(SCc4c(F)cccc4Cl)nn3c2C)c1,3,0,1,1,nt,nt
COc1ccc(NC(=O)c2cc(C)nc3ccccc23)cc1S(=O)(=O)N1CCCCC1,-3,0,-2,8.4*,0,9
CO/N=C(/C(=O)N[C@@H]1C(=O)N2C(C(=O)O)=C(COC(C)=O)CS[C@H]12)c1csc(N)n1,2,0,23,0,nt,nt
CCN(CC)c1cc(Nc2ccc(NC(C)=O)cc2)c([N+](=O)[O-])c2nonc12,7,0,6,2,nt,nt
CN1CCOCCOCCOCCOCCOCC1,-5,0,0,6.3*,0,-7
Cc1cc(C)c(S(=O)(=O)Nc2cc3c4c(c2)CC(=O)N4CCC3)c(C)c1,5,0,2,5.0*,0,-3
CC(=O)OCC1=C(C(=O)O)N2C(=O)[C@@H](NC(=O)Cc3cccs3)[C@H]2SC1,-3,0,-9,19*!,1,4
Ic1nc2ccccc2n1Cc1ccccc1,21,0,4,3,nt,nt
CCCCCNC(=O)c1c(O)c2c([nH]c1=O)CCCC2,-14,1,9,18*,1,3
COc1cc(C2Nc3ccccc3NC3=C2C(=O)CC(c2ccc4c(c2)OCO4)C3)ccc1OC(C)=O (stereo unspecified),-8,0,-8,17*,2,16
COC(=O)c1ccc(-n2c(C)cc(/C=N/N(C)C)c2C)cc1,-6,0,8,1,nt,nt
O=C(Nn1c(C2CCC2)nc2ccccc2c1=O)c1ccccc1F,7,1,16,-1,nt,nt
CCSC1(SCC)N=C(N)C2(C#N)C(c3ccc(OC)cc3)C12C#N (stereo unspecified),8,0,23,1,nt,nt
O=c1nc2s/c(=C\c3ccc(-c4ccc(F)cc4F)o3)c(=O)n2c2sc3c(c12)CCCC3,-3,0,9,5.0*,0,-2
Fc1ccc2c(c1)nc(N1CCCCC1)c1nccn12,-10,0,-5,-1,nt,nt
COc1cccc(N2C(=O)CC(SC(N)=Nc3ccccc3)C2=O)c1 (stereo unspecified),-3,0,-4,10.0*,0,-3
Cc1ccc(/C(N)=N/OC(=O)COc2ccc(Br)cc2)cc1,-4,0,1,8.5*,0,7
N[C@@H]1CONC1=O,-6,0,-12,6.7*!,0,-7
CC(C)CCNC(=O)CC1Nc2c3ccccc3nc(=S)n2C1=O (stereo unspecified),2,0,-3,-1,nt,nt
